Screening results deposited in PubChem by several laboratories.
In the library only some 1.8% were active in any assay of this set; here they are far more common.
CendR NRP1 mod: modulators of CendR peptide binding to human neuropilin-1 | FAM-RPARPAR peptide binding to NRP-1, fluorescence polarization | inhibition, % at 25 µM | 0.85% of 360,000 active | AID 602438;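 active = inhibition or corrected inhibition above about 18%, plus a signal ratio from 0.5 to 1.5, limit read from the data, passing the limit was not always enough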
iPSC survival up: enhancers of human iPSC single-cell survival. hiPSC single-cell survival, ATPlite luminescence; 100% = ROCK inhibitor wells, 0% = DMSO. survival enhancement, % at 20 µM. 0.044% of 360,000 active. AID 602274; in the data active = survival enhancement above about 18%;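 note: cells exposed to compounds for 16 hours before the ATP read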
ABCB6 inh MLPCN: human ABCB6 transporter inhibition; Q9NP58; K562-ABCB6 porphyrin accumulation, flow cytometry, 1 h; hits give low values; fluorescence ratio to DMSO, % at 10 µM; 0.19% of 360,000 active;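 active = fluorescence ratio to DMSO below 75%, the collection mean minus 3 SD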;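 note: signal is porphyrin accumulated inside mitochondria; lower ratio means ABCB6 inhibition with less porphyrin fluorescence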
Target sequence (Q9NP58 whole entry, looked up): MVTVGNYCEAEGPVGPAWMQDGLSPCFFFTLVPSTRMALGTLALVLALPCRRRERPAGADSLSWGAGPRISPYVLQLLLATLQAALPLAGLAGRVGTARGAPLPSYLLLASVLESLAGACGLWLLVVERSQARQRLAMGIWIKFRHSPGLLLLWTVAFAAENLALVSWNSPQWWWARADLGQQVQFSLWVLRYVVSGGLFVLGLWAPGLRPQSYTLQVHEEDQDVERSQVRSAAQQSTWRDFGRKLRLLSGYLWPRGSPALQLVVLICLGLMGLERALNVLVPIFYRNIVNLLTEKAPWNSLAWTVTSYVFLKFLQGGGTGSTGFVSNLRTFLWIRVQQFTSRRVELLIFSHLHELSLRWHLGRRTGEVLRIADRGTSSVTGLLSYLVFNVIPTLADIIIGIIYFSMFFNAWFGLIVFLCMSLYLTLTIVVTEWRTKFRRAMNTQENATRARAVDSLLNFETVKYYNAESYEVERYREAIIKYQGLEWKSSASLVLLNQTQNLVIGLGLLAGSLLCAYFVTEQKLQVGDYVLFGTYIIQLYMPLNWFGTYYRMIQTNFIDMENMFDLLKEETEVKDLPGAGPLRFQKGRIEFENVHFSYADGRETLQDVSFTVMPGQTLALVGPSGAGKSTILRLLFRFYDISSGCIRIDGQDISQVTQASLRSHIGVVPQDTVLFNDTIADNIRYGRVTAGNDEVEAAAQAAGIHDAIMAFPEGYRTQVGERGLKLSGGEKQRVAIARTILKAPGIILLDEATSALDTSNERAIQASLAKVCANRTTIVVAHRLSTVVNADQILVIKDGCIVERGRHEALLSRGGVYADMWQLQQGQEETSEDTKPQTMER
INS-1E GSIS act: GLuc luminescence reporter in INS-1E cells, primary screen for activators of glucose-dependent secretion of insulin; INS-1E GLuc reporter insulin secretion, 2-3 h; AID 743287; 0.61% of 370,000 active; activation, % at 16.6 µM;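 active = lowest replicate activation of at least 40%, so every replicate reaches that level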
ARNT-TACC3 inh: disruptors of human ARNT/TACC3 interaction | Q9Y6A5 | AlphaScreen His-ARNT PAS-B/GST-TACC3 binding, luminescence; TACC3 fragment carries E629A point mutation | inhibition, % at 9.99 µM | 0.66% of 390,000 active | AID 623870;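 active = mean inhibition of replicates at least 50% and at least half of replicates each reaching 50%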
A number is an active result.

Screening CN(c1ccc(C(=O)N2CCN(Cc3ccc4c(c3)OCO4)CC2)cc1)S(=O)(=O)c1ccccc1 returned CendR NRP1 mod inactive, iPSC survival up inactive, ABCB6 inh MLPCN inactive, INS-1E GSIS act inactive and ARNT-TACC3 inh inactive.
`O=C(C[C@@H]1CC[C@H]2[C@@H](COC[C@H](O)CN2C(=O)Nc2cccc(F)c2)O1)NCc1ccccc1Cl` gave INS-1E GSIS act inactive and ARNT-TACC3 inh inactive.
`OCC1OC(n2cnc3c(/C=C(\O)c4ccccc4)ncnc32)C(O)C1O` (centres undefined) gave CendR NRP1 mod 22.5, iPSC survival up inactive, ABCB6 inh MLPCN inactive, INS-1E GSIS act inactive and ARNT-TACC3 inh inactive.
For COc1ccc2c3c(n(C)c2c1)[C@@H](CO)N(C(=O)CN1CCOCC1)CC31CN(C(C)=O)C1 the results were INS-1E GSIS act inactive.
C[C@@H]1CN([C@@H](C)CO)C(=O)c2cccc(NC(=O)Nc3cccc4ccccc34)c2O[C@H]1CN(C)S(=O)(=O)c1ccc(Cl)cc1 was read as INS-1E GSIS act inactive and ARNT-TACC3 inh inactive.
For COCC#Cc1ccc2c(c1)O[C@@H](CN(C)Cc1ccc(F)cc1)[C@@H](C)CN([C@H](C)CO)S2(=O)=O the results were INS-1E GSIS act inactive and ARNT-TACC3 inh inactive.
O=C(Nc1ccc2c(c1)[C@H]1C[C@H](CC(=O)N3CCc4ccccc4C3)O[C@@H](CO)[C@H]1O2)Nc1ccccc1F was read as INS-1E GSIS act inactive.
For CC(C)(C)NC(=O)CCN(/N=C/c1ccc([N+](=O)[O-])o1)C1=NS(=O)(=O)c2ccccc21 the results were CendR NRP1 mod inactive, iPSC survival up inactive, ABCB6 inh MLPCN inactive, INS-1E GSIS act inactive and ARNT-TACC3 inh 79.
`COCC(=O)N1CC2(CN(C(=O)c3ccccn3)C2)c2c(n(C)c3cc(OC)ccc23)[C@H]1CO` gave INS-1E GSIS act inactive.
Screening Cc1cc(=O)[nH]c(N/N=C/c2ccc(O)c(O)c2)n1 returned CendR NRP1 mod inactive, iPSC survival up inactive, ABCB6 inh MLPCN inactive, INS-1E GSIS act inactive and ARNT-TACC3 inh 67.
Screening Cc1ccc(C(=O)NCCCn2ccnc2)cc1[N+](=O)[O-] returned CendR NRP1 mod inactive, iPSC survival up inactive, ABCB6 inh MLPCN inactive and ARNT-TACC3 inh inactive.
For Cc1ccc(C(=O)NCCCc2ccccc2)c(C)c1 the results were CendR NRP1 mod 22, iPSC survival up inactive, ABCB6 inh MLPCN inactive, INS-1E GSIS act inactive and ARNT-TACC3 inh inactive.
For COC(=O)C1C(=O)C2=C(CC1C)NC(C)=C(C(=O)OC1CCCC1)C2c1ccc(N(C)C)cc1 (centres undefined) the results were CendR NRP1 mod inactive, iPSC survival up inactive, ABCB6 inh MLPCN inactive and ARNT-TACC3 inh inactive.
`COC(=O)CNc1ccc2c(c1)OCO2` gave CendR NRP1 mod 25, iPSC survival up inactive, ABCB6 inh MLPCN inactive and INS-1E GSIS act inactive.
Screening CC(=O)Nc1ccc2c(c1)C(=O)N(C)[C@H]1CC[C@H](CC(=O)N3CCc4ccccc4C3)O[C@H]1CO2 returned INS-1E GSIS act inactive and ARNT-TACC3 inh inactive.
For CCOC(=O)[C@H]1[C@H]2COc3cc(OC)ccc3[C@@H]2N2C(=O)c3ccc(C)cc3NC(=O)[C@@]12C the results were CendR NRP1 mod inactive, iPSC survival up inactive, ABCB6 inh MLPCN inactive, INS-1E GSIS act inactive and ARNT-TACC3 inh inactive.
CCCc1cc(NCCN(C)C)n2c(nc3ccccc32)c1C#N was read as CendR NRP1 mod inactive, iPSC survival up inactive, ABCB6 inh MLPCN inactive, INS-1E GSIS act inactive and ARNT-TACC3 inh inactive.
COc1ccc(NC(=O)N(C)C[C@@H]2Oc3ccc(NC(=O)Nc4ccc(C(F)(F)F)cc4)cc3CC(=O)N([C@@H](C)CO)C[C@H]2C)cc1 was read as INS-1E GSIS act inactive and ARNT-TACC3 inh inactive.
For Cn1nnnc1Sc1ncnc2scc(-c3ccccc3)c12 the results were CendR NRP1 mod inactive, iPSC survival up inactive, ABCB6 inh MLPCN inactive and INS-1E GSIS act 45.4.
`Cn1c(Cl)c(/C=N/OC(=O)c2ccc(Cl)cc2)c2ccccc21` gave CendR NRP1 mod inactive, iPSC survival up 22, ABCB6 inh MLPCN inactive, INS-1E GSIS act inactive and ARNT-TACC3 inh inactive.
For COc1ccc2c(c1)[C@@]1(OCCC=C[C@H]1C)C(=O)N2CC1CC1 the results were INS-1E GSIS act 53.
CC(C)(C)OC(=O)[C@H](Cc1ccccc1)NC(=O)c1nc[nH]c1C(=O)N1CCN(C(=O)OC(C)(C)C)CC1 was read as CendR NRP1 mod 27, iPSC survival up inactive, ABCB6 inh MLPCN inactive, INS-1E GSIS act inactive and ARNT-TACC3 inh inactive.
`COc1ccc2c3c([nH]c2c1)[C@H](CO)N(C(=O)CN(C)C)CC31CCN(C(=O)c2cccnc2)CC1` gave INS-1E GSIS act inactive.
Screening COc1ccc(C#Cc2ccc([C@@H]3[C@H](CO)N4CCCCN(Cc5ccccc5F)C[C@@H]34)cc2)cc1 returned INS-1E GSIS act 50 and ARNT-TACC3 inh inactive.
`CSc1cccc(CN2CCN(Cc3ccccc3)C(CCO)C2)c1` (centres undefined) gave CendR NRP1 mod 24, iPSC survival up inactive, ABCB6 inh MLPCN inactive, INS-1E GSIS act inactive and ARNT-TACC3 inh inactive.
Screening O=C(O)CCNc1ccc(NCCC(=O)O)c2c1C(=O)c1ccccc1C2=O returned CendR NRP1 mod 46, iPSC survival up inactive, ABCB6 inh MLPCN inactive and INS-1E GSIS act inactive.
COc1ccc(S(=O)(=O)N(C)C[C@H]2Oc3ccc(NS(=O)(=O)c4ccc(F)cc4)cc3C(=O)N([C@@H](C)CO)C[C@@H]2C)cc1 was read as INS-1E GSIS act inactive and ARNT-TACC3 inh inactive.
CCN(CC)C(=O)Cn1cc(S(=O)(=O)CC(=O)NCc2ccc(C)cc2)c2ccccc21 was read as CendR NRP1 mod 22, iPSC survival up inactive, ABCB6 inh MLPCN inactive, INS-1E GSIS act inactive and ARNT-TACC3 inh inactive.
`CN1c2ccc(Br)cc2[C@@H]2[C@@H](CCN2C(=O)C2CCC2)[C@@H]1CO` gave INS-1E GSIS act inactive.
O=C(Cc1ccc(F)cc1)N1CCC(CC2CC(c3ccc(Cl)cc3)=NO2)(C(=O)NCC2CCCCC2)CC1 (centres undefined) was read as CendR NRP1 mod 24.6, iPSC survival up inactive, ABCB6 inh MLPCN inactive, INS-1E GSIS act inactive and ARNT-TACC3 inh inactive.
Screening COc1ccc2c3c([nH]c2c1)[C@@H](CO)N(C(=O)C1CCC1)CC31CN(S(C)(=O)=O)C1 returned INS-1E GSIS act inactive.
`O=C(COc1ccc(S(=O)(=O)N2CCCC2)cc1)Nc1ccc2c(c1)OCCO2` gave CendR NRP1 mod 36, iPSC survival up inactive, ABCB6 inh MLPCN inactive and INS-1E GSIS act inactive.
`COc1cccc(NC(=O)Cc2ccccc2)c1` gave CendR NRP1 mod inactive, iPSC survival up inactive, ABCB6 inh MLPCN inactive, INS-1E GSIS act inactive and ARNT-TACC3 inh inactive.
`CCOc1cc(/C=N/NC(=O)CCn2nnc3ccccc32)ccc1O` gave CendR NRP1 mod inactive, iPSC survival up inactive, ABCB6 inh MLPCN inactive, INS-1E GSIS act 78.2 and ARNT-TACC3 inh inactive.
